Reference: PubChem BioAssay (Tox21)
Records with an inconclusive call do not appear. Active and inactive are the calls of the source. The call rests on the fitted dose curve; in most records, active means well fitted curve in the direction sought with a large enough effect in the repeat runs; inconclusive means weak or mixed curves; inactive means no such curve, though single readings can be large; an effect the other way counts as inactive or inconclusive.

Experiments:
[1] = A CellTox Green Cytotoxicity Assay to monitor cytotoxicity in HEK293 cells - 40 hour (AID 1224871); further: nearly all actives have a fitted effect of over 45% in size
How it was run: (§1)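 Homogeneous no-lysis format: HEK293 cell suspension mixed with CellTox Green reagent, seeded, incubated 5 h at 37 C/5% CO2, then dosed by pintool with compound in DMSO.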

[2] = qHTS RealTime-Glo MT Cell Viability Assay in HEK293 cells - 16 hour (AID 1224872); further: top concentration of the series differs between compounds; nearly all actives have a fitted effect of over 50% in size
How it was run: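 Homogeneous bioluminescent viability format in HEK293 cells (600 cells/well). Following 5 h at 37 C/5% CO2, 23 nL compound was pintooled; the signal was measured repeatedly during 40 h incubation.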

[3] = qHTS RealTime-Glo MT Cell Viability Assay in HepG2 cells - 8 hour (AID 1224873); further: nearly all actives have a fitted effect of over 55% in size
How it was run: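 HepG2 cells (600/well) mixed with RealTime-Glo MT reagent, settled 5 h at 37 C/5% CO2 before compound addition. Nonlytic NanoLuc luminescence from viable-cell prosubstrate reduction read repeatedly during 40 h treatment at 37 C.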

[4] = qHTS RealTime-Glo MT Cell Viability Assay in HEK293 cells - 40 hour (AID 1224874); conditions: RealTime-Glo luminescence; max response: stronger effect = lower value; further: nearly all actives have a fitted effect of over 50% in size
How it was run: (§2)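 Measured as luminescence from the same continuously cultured HEK293 wells at successive time points (0, 8, 16, 24, 32, 40 h) after compound addition. Reagent present from seeding; dosing at 5 h; incubation 37 C.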

[5] = A CellTox Green Cytotoxicity Assay to monitor cytotoxicity in HEK293 cells - 24 hour (AID 1224875); further: series mostly up to about 77 µM; nearly all actives have a fitted effect of over 45% in size
How it was run: as §1

[6] = A CellTox Green Cytotoxicity Assay to monitor cytotoxicity in HepG2 cells - 16 hour (AID 1224876); further: nearly all actives have a fitted effect of over 45% in size
How it was run: (§3)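 Fluorescent DNA-binding dye, 600 HepG2 cells/well, 5 h preincubation then compound in DMSO; same plates read at 0–40 h, 37 C.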

[7] = A CellTox Green Cytotoxicity Assay to monitor cytotoxicity in HepG2 cells - 24 hour (AID 1224878); further: nearly all actives have a fitted effect of over 45% in size
How it was run: as §3

[8] = A CellTox Green Cytotoxicity Assay to monitor cytotoxicity in HepG2 cells - 40 hour (AID 1224879); further: nearly all actives have a fitted effect of over 40% in size
How it was run: as §3

[9] = qHTS RealTime-Glo MT Cell Viability Assay in HEK293 cells - 0 hour (AID 1224880)
How it was run: as §2

[10] = qHTS RealTime-Glo MT Cell Viability Assay in HepG2 cells - 32 hour (AID 1224877); further: nearly all actives have a fitted effect of over 55% in size
How it was run: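 Cell number in HepG2 cultures estimated from NanoLuc luminescence generated by metabolic reduction of a prosubstrate by living cells. The homogeneous, nonlytic format allowed repeated reads at 0, 8, 16, 24, 32 and 40 h of compound exposure.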
On the % scale 0 is the no-effect control and ±100 the full control effect.

CCCCOC(C)=O
inactive: Potency [1] | Potency [2] | outcome [3] | max response [4] 8.22% | Potency [5] | Potency [6] | Potency [7] | Potency [8] | outcome [9]

CCN(CC)CCOC(=O)C(O)(c1ccccc1)c1ccccc1
inactive: Potency [1] | Potency [2] | outcome [3] | max response [4] -0.657% | Potency [5] | Potency [6] | Potency [7] | Potency [8] | outcome [9]

CCOC(=O)COc1ccc(Cl)cc1Cl
inactive: Potency [1] | Potency [2] | outcome [3] | max response [4] -3.04% | Potency [5] | Potency [6] | Potency [7] | Potency [8] | outcome [9]

CCN(CCO)CCn1c(Cc2ccccc2)nc2c1c(=O)n(C)c(=O)n2C
inactive: Potency [1] | Potency [2] | outcome [3] | max response [4] -42.2% | Potency [6] | Potency [10] | Potency [7] | Potency [8] | outcome [9]

C[C@H](N)C(=O)c1ccccc1
inactive: Potency [1] | Potency [2] | outcome [3] | max response [4] -10.2% | Potency [5] | Potency [6] | Potency [7] | outcome [9]

CC(C)NCC(O)c1ccc([N+](=O)[O-])cc1 (configuration not stated)
inactive: Potency [1] | Potency [2] | outcome [3] | max response [4] 6.95% | Potency [5] | Potency [6] | Potency [7] | Potency [8] | outcome [9]

O=c1[nH]c2ccccc2n1C1CCNCC1
inactive: Potency [1] | Potency [2] | outcome [3] | max response [4] 2.11% | Potency [6] | Potency [10] | Potency [7] | Potency [8] | outcome [9]

C[N+]1(C)CCCCC1
inactive: Potency [1] | Potency [2] | outcome [3] | max response [4] 19.2% | Potency [6] | Potency [10] | Potency [7] | Potency [8] | outcome [9]

COP(=O)(O)OC
inactive: Potency [1] | Potency [2] | outcome [3] | max response [4] -2.51% | Potency [5] | Potency [6] | Potency [7] | Potency [8] | outcome [9]

COc1ccc(CN2CCNCC2)c(OC)c1OC
inactive: Potency [1] | Potency [2] | outcome [3] | max response [4] 5.58% | Potency [6] | Potency [10] | Potency [7] | Potency [8] | outcome [9]

CCCCCCC(=O)CCCCCC/C=C/C[C@@H](O)[C@H](O)[C@@](N)(CO)C(=O)O
inactive: cytotoxicity increase [1] -5.02% [at 15.8 µM] | activity change, negative = cytotoxicity [2] -2.21% [at 15.8 µM] | viability change, negative = cytotoxic [3] 1.7% [at 15.8 µM] | max response [4] 2.74% | activity change [5] -5.64% [at 15.8 µM, stronger effect = higher value] | activity change, negative = cytotoxic [10] 0.443% [at 15.8 µM] | cytotoxicity [7] -14.9% [at 15.8 µM] | cytotoxicity increase [8] -21.5% [at 15.8 µM] | activity change, negative = cytotoxicity [9] 3.85% [at 15.8 µM]

CNC(=O)Oc1ccccc1C(C)C
inactive: Potency [1] | Potency [2] | outcome [3] | max response [4] 3.33% | Potency [5] | Potency [6] | Potency [7] | Potency [8] | outcome [9]

O=[N+]([O-])CCO
inactive: Potency [1] | Potency [2] | outcome [3] | max response [4] 3.11% | Potency [5] | outcome [9]

CN(CCO)CCO
inactive: Potency [1] | Potency [2] | outcome [3] | max response [4] -0.53% | Potency [5] | Potency [6] | Potency [7] | Potency [8] | outcome [9]

O=C(O)C(Br)(Br)Br
inactive: Potency [1] | Potency [2] | outcome [3] | max response [4] -0.0563% | Potency [5] | Potency [6] | Potency [7] | Potency [8] | outcome [9]

CCC(C(N)=O)N1CCCC1=O (configuration not stated)
inactive: Potency [1] | Potency [2] | outcome [3] | max response [4] 6.54% | Potency [5] | Potency [6] | Potency [7] | Potency [8] | outcome [9]

Cc1ccc2c(c1)C1CN(C)CCC1N2 (configuration not stated)
inactive: cytotoxicity increase [1] -9.63% [at 15.8 µM] | activity change, negative = cytotoxicity [2] -1.2% [at 15.8 µM] | viability change, negative = cytotoxic [3] -2.24% [at 15.8 µM] | max response [4] 2.17% | cytotoxicity increase [6] 12.2% [at 15.8 µM] | activity change, negative = cytotoxic [10] -0.204% [at 15.8 µM] | cytotoxicity [7] 11.8% [at 15.8 µM] | cytotoxicity increase [8] 15.6% [at 15.8 µM] | activity change, negative = cytotoxicity [9] -0.907% [at 15.8 µM]

COP(=O)(OC)O/C(C)=C/C(=O)N(C)C
inactive: Potency [1] | Potency [2] | outcome [3] | max response [4] 13.5% | Potency [5] | Potency [6] | Potency [7] | Potency [8] | outcome [9]

COc1ccc(C=O)cc1O
inactive: Potency [1] | Potency [2] | outcome [3] | max response [4] 0.952% | Potency [6] | Potency [10] | Potency [7] | Potency [8] | outcome [9]

Cc1ccc2cc(C)ccc2c1
inactive: Potency [1] | Potency [2] | outcome [3] | max response [4] 8.7% | Potency [6] | Potency [10] | Potency [7] | Potency [8] | outcome [9]

CCC(=O)c1ccc(Cl)cc1
inactive: Potency [1] | outcome [3] | Potency [6] | Potency [10] | Potency [7] | Potency [8]
